According to PubChem BioAssay AID624336 (National Center for Advancing Translational Sciences (NCATS), 2012):
Inconclusive results are not listed. Values without a mark were called inactive. Activity calls are given as the source filed them. Calls follow the shape of the dose curve; as a rule, active = well fitted curve in the direction sought with a large enough effect; inconclusive = small, poorly fitted or top-dose-only effect; inactive = flat fitted curve, though single readings scatter.

assay: Quantitative high throughput screen for delayed death inhibitors of the malarial parasite plastid: Hit Validation with Dd2 at 48 hr using Flow Cytometry; settings: P. falciparum Dd2 growth, flow cytometry SYBR/MitoTracker; relative growth, lower = inhibition: at 50 µM (top of the series)
Excerpt: The goal of this screen is to discover new antimalarial compounds that act by inhibiting the development of the apicoplast organelle in the malarial parasite Plasmodium falciparum. Some antibiotics, such as azithromycin and tetracycline, are known to interfere with the apicoplast translational machinery, and have a potent antimalarial effect. […] We developed a cell-based quantitative high throughput screen that leverages this "delayed death" phenotype to enrich for compounds that target the apicoplast. To detect small molecules that cause the delayed death phenotype, erythrocytes infected with firefly luciferase-expressing parasites were incubated with compounds for either one or two generations, corresponding to 48 and 96 hours, respectively. Growth inhibition was detected by a decrease in luciferase activity. Compounds that inhibited parasite growth in the second generation at least five-fold more potently than in the first generation were defined as delayed death inducing. These compounds were selected for confirmatory screening using a flow cytometry based assay. This hit validation assay used the Dd2 cell line and measured at 48 hours. NIH Molecular Libraries Probe Production Network [MLPCN] NIH Chemical Genomics Center [NCGC] MLPCN Grant: R21 NS059500 Assay Provider: David Fidock and Eric Ekland, Columbia University
Test compounds were diluted in 20 microliters of complete media (RPMI 1640 with 0.5% w/v Albumax (GIBCO), 24 mM sodium bicarbonate (Sigma) and 10 ug/mL gentamycin (Gibco)) in clear 384-well plates (Greiner). All liquid handling was conducted using a Bio Tek Precision 2000 pipetting system. Twenty microliters of infected erythrocytes, 0.2% parasitemia (for 48 hour time points) or 0.1% parasitemia (for 96 hour time points) were added to the compound dilutions (1% hematocrit, final concentration; 40 microliters, total culture volume). The assay plates were incubated for 48 hours, or 96 hours, at 37 masculine C in a humidified chamber (Billups- Rothenberg, Del Mar, CA, USA), gassed with 5%CO2/5%O2/ 90%N2. After one generation (48 hours), 5 microliters of culture were harvested and transferred to a second 384 well plate for fluorescent staining. Samples were stained with 30 microliters of 2 x SYBR Green I (Invitrogen) and 150nM MitoTracker Deep Red (Invitrogen) diluted in 0.9% NaCl, 0.2% dextrose (Baxter) supplemented with 2.5% Fetal Calf Serum (Gibco) (saline/FCS). Mature erythrocytes lack nuclei and mitochondria, therefore only parasitized erythrocytes retain the SYBR Green I and MitoTracker Deep Red. After 30 minutes at 37 masculine C, the stained cells were diluted in an additional 60 microliters of saline/FCS. The samples were harvested directly from the 384 well plate using a Hypercyt High Capacity Flow Platform (Intellicyt) paired with a C6 Flow Cytometer (Accuri). The flow cytometry files were analyzed using FlowJo software (FlowJo).

Row | SMILES | Potency | relative growth, lower = inhibition
1 | Cc1ccc(-n2c(-c3ccc(Cl)cc3)c[n+]3c2CCC3)cc1 | 2.64 µM (active) | –
2 | O=C(Nc1ccccc1N1CCOCC1)c1cccc(S(=O)(=O)N2CCOCC2)c1 | 14.7 µM (active) | –
3 | CO[C@@H]1[C@@H](OC2OC(C)C(OC3CC(C)(O)C(OC(=O)CC(C)C)C(C)O3)C(N(C)C)C2O)[C@@H](CC=O)C[C@@H](C)C(=O)/C=C\C2O[C@H]2C[C@@H](C)OC(=O)C[C@H]1OC(C)=O (stereo partly specified) | 1.04 µM (active) | –
4 | Clc1ccc(-c2c[n+](Cc3ccc(Cl)cc3Cl)c3n2CCCCC3)cc1 | 5.44 µM (active) | –
5 | Brc1cccc(OCCCCN2CCCCC2)c1 | 2.36 µM (active) | –
6 | Cc1ccc(S(=O)(=O)Nc2ccc(C(=O)Nc3ccncc3)cc2)cc1 | – | 0.257 (active)
7 | c1csc(CNc2ncnc3nc[nH]c23)c1 | – | 1.61
8 | O=C(CSc1ccc(-c2cccnc2)nn1)Nc1ccccc1C(F)(F)F | 8.74 µM (active) | –
9 | CCCCN(CCCNC(=O)C1CCN(C(=O)c2cc3sccc3n2C)CC1)Cc1ccccc1 | 3.62 µM (active) | –
10 | Cc1sc2nc[nH]c(=O)c2c1-c1ccc(Cl)cc1 | 31.7 µM (active) | –
11 | CCOC(=O)c1ccc2c(c1)n(CC)c(/C=C/N(C)c1ccccc1)[n+]2CC | 2.08 µM (active) | –
12 | CCOc1ccc(NC(=O)C[n+]2ccc(N(C)C)cc2)cc1 | 2.57 µM (active) | –
13 | COc1ccc2c(ccc[n+]2CC(=O)c2ccccc2)c1 | 7 µM (active) | –
14 | N#Cc1cccc(NC(=O)Cn2c3[n+](c4ccc(C(F)(F)F)cc42)CCCCC3)c1 | 26.1 µM (active) | –
15 | COc1ccc(NC(=S)N2CCC(Cc3ccccc3)CC2)cc1OC | 10.8 µM (active) | –
16 | CC1=Nc2cc(C(=O)N3CCCC3)ccc2Sc2ccc(C)cc21 | – | 0.214 (active)

Row | SMILES | Potency | relative growth, lower = inhibition
17 | CN(C)c1ccc(CN(C(=O)c2ccccc2Br)C2CCS(=O)(=O)C2)cc1 (stereo unspecified) | 9.14 µM (active) | –
18 | Cc1c(F)c(N2CCNC(C)C2)cc2c1c(=O)c(C(=O)O)cn2C1CC1 (stereo unspecified) | 4.14 µM (active) | –
19 | O=C(CNC(=O)C1CCCCC1)OC(C(=O)c1ccccc1)c1ccccc1 (stereo unspecified) | – | 1.59
20 | CCCCN(CCCNC(=O)c1ccc(CS(=O)(=O)c2ccc(OC)cc2)o1)Cc1ccccc1 | 6.24 µM (active) | –
21 | COc1ccccc1N1CCN(CCC(=O)Nc2ccc(F)cc2)CC1 | – | 0.587 (active)
22 | COc1cccc(CN2CCN(c3nc4nonc4nc3N3CCCCC3)CC2=O)c1 | 14 µM (active) | –
23 | COc1cc(C(C)=O)ccc1OCC(O)CN1CCN(c2cc(C)cc(C)c2)CC1 (stereo unspecified) | – | 0.462
24 | COCCNC(=O)c1cccc(OC2CCN(Cc3cccc(SC)c3)CC2)c1 | – | 0.375
25 | CN(C)S(=O)(=O)c1cc(NC(=O)C2=COCCO2)ccc1Cl | – | 1.39 (active)
26 | CCOc1ccc(S(=O)(=O)Nc2cc(S(=O)(=O)N(CC)CC)ccc2N2CCCC2)cc1 | – | 0.264 (active)
27 | CCCc1cc(=O)oc2cc(OC(C)C(=O)NCc3ccccn3)c(Cl)cc12 (stereo unspecified) | 20.8 µM (active) | –
28 | CCCCOc1ccc(N2C(N)=NC(N)=NC23CCCCC3)cc1 | 23 µM (active) | –
29 | CCC(=O)OC1C(N(C)C)CC(C)O[C@H]1O[C@H]1[C@H](C)[C@@H](O[C@H]2CC(OC)[C@@H](O)C(C)O2)[C@H](C)C(=O)O[C@@H](CC)[C@](C)(O)[C@@H](O)[C@H](C)C(=O)[C@@H](C)C[C@]1(C)O (stereo partly specified) | 34.1 µM (active) | –
30 | CCCc1c(CC)c(=N)c2ccccc2n1C | – | 0.187 (active)
31 | Cc1ccc(CN2CCC(n3nccc3NC(=O)c3ccccc3C)CC2)o1 | 2.38 µM (active) | –
